In PubChem BioAssay (NCI) one finds growth data, which are given here for nine compounds.

Common to all, as to test: NCI-60 one-dose screen, 48 h (100 = growth as untreated, 0 = no growth, -100 = all killed)
What all share (conditions): 10 µM unless noted

Test [1] concerns HT29 colon.
Test [2] relates to SNB-75 CNS.
Test [3] concerns SNB-19 CNS.
The test system of test [4] is U251 CNS.
The test system of test [5] is PC-3 prostate.
The test system of test [6] is SK-MEL-5 melanoma.
Test [7] deals with UACC-62 melanoma.
In test [8] the test system is LOX IMVI melanoma.
Test [9] has as its system SK-MEL-28 melanoma.
Test [10] has as its system SK-MEL-2 melanoma.
Test [11] has as its system EKVX NSCLC.
Test [12] deals with SN12C renal.
Test [13] deals with TK-10 renal.
Test [14] concerns ACHN renal.
Test [15] relates to CAKI-1 renal.
Test [16] has as its system A498 renal.
Test [17] concerns MOLT-4 leukemia.
The test system of test [18] is UO-31 renal.
Test [19] relates to CCRF-CEM leukemia.

Each structure is given as a SMILES string. The panel holds about 83,000 compounds, 20% with a hit somewhere; the sample as a whole holds those more often.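 Treatment: one concentration, 48 hours, 96-well format. Scoring: percent growth, with anything below 10 considered active.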 Values without a mark were called inactive. Activity calls are given as the source filed them.

As to `O=C(Nc1ccc(F)cc1)c1c(NC(=O)C(F)(F)F)sc2c1CCCCC2`, the growth was 5.86% (active) in [1]; -23% (active) in test [2]; 13.3% in [3]; 6.02% (active) in [4]; 3.29% (active) in test [5]; -55.6% (active) in test [6]. In addition, the growth in [7] is 3.56% (active); in test [8], 15%; in test [9], 12.2%; in test [10] it was -26.8% (active); in test [11], -2.06% (active); in test [12] it was 2.15% (active). The growth is 15.5% in test [13]; 1.59% (active) in test [14]; -19.1% (active) in [15]; -57% (active) in test [16]; 3.21% (active) in [17].

For the compound `CC(C)CN(C(=O)c1ccc(Cl)cc1)c1c(N)n(CC(C)C)c(=O)[nH]c1=O`, the growth in test [1] was 111%; in [2], 88.4%; in test [3], 96.6%; in [4], 98.8%; in test [5] it was 89.8%; in [6] it was 37.6%. The growth is 88.7% in [7]; 102% in test [8]; 107% in test [9]; 96.4% in test [10]; 106% in test [11]; 87.8% in test [12]. Also, the growth in [18] is 98.2%; in test [13], 125%; in [15] it was 50.2%; in test [16], 108%; in [19] it was 93.1%; in test [17] it was 97.2%.

In the case of `C#CCNC(=O)[C@H](Cc1ccccc1)NC(=O)[C@]12CC[C@@H](C(=C)C)[C@@H]1[C@H]1CC[C@@H]3[C@@]4(C)Cc5c([nH]c6ccccc56)C(C)(C)[C@@H]4CC[C@@]3(C)[C@]1(C)CC2`, the growth is 92.9% in [2]; 90.9% in [3]; 91.8% in [4]; 77.8% in [5]; 102% in [6]; 93.2% in test [7]. The growth in test [8] was 97.4%; in [9], 102%; in test [10] it was 95.5%; in test [11] it was 94%; in test [18], 90.3%; in test [13] it was 90.4%. Moreover, the growth in test [14] was 94.8%; in test [15] it was 86.8%; in [19], 91.6%; in test [17], 93.7%.

Take `CN(C)C(=O)c1cc2cnc(Nc3ccc(-c4csc5c(=O)cc(N6CCOCC6)oc45)cc3)nc2n1C1CCCC1`: the growth in test [1] is -48.6% (active); in test [2] it was -65% (active); in test [3], 1.45% (active); in test [4] it was -7.84% (active); in test [5] it was -42% (active); in test [6], -98% (active). The growth in test [7] was -69.6% (active); in test [8], -39.3% (active); in [9] it was -55.9% (active); in [10] it was -58.6% (active); in test [11], -19.5% (active); in test [12], 4.35% (active). Further, the growth was -5.39% (active) in test [18]; 1.06% (active) in test [14]; -50.8% (active) in [15]; -14.4% (active) in test [19]; -32% (active) in test [17].

In the case of `COc1cc2nc(-c3ccc(C(F)(F)F)cc3)cc(OCCN3CCC(O)CC3)c2cc1OC`, the growth in test [1] was 47%; in test [2], 58.1%; in test [3], 89%; in [4] it was 69.2%; in test [5], 71.8%; in test [6] it was 68%. Moreover, the growth in test [7] is 84.5%; in test [8], -20.6% (active); in test [9], 80.7%; in test [10] it was 103%; in [11], 61.9%; in test [18], 52.4%. Also, the growth in test [13] was 86.1%; in test [14], 75.5%; in test [15], 34.6%; in [17], 77%.

Regarding `CC(c1ccccc1)n1ccnc1CO` (centres undefined), the growth in [1] was 119%; in test [2], 92.4%; in [3] it was 98.5%; in test [4] it was 98.9%; in test [5], 94.7%; in test [6], 93.4%. In addition, the growth is 104% in test [7]; 96.3% in [8]; 94.5% in [9]; 111% in [10]; 93.3% in [11]; 102% in test [12]. For the same compound, the growth in test [18] is 95.4%; in [13], 88.2%; in test [14], 103%; in test [15], 88.9%; in test [19], 105%; in test [17], 107%.

For `CCCC/C(=N\N=C(N)N)c1ccc(F)cc1`, the growth in test [1] is 1.87% (active); in test [2] it was -1.82% (active); in test [3] it was 41.6%; in test [4] it was 32.1%; in test [5] it was 26.3%; in test [6], 2.87% (active). Moreover, the growth is 45.3% in test [7]; 26.5% in test [8]; 54% in test [9]; 1.07% (active) in test [10]; 44.5% in [11]; 37.5% in test [12]. The growth in [18] was 45.3%; in test [13], 50.7%; in test [15], 29.5%; in [19], 26.3%; in test [17], 32.4%.

As for `Cc1ccc(Nc2cc(=S)nc(N)[nH]2)cc1C`, the growth in test [1] was 94.3%; in test [2], 78.1%; in test [3] it was 90.1%; in test [4], 92.1%; in [5], 90.7%; in test [6], 102%. The growth was 89.2% in test [7]; 105% in [8]; 101% in test [9]; 99.9% in test [10]; 79% in test [11]; 81.4% in test [18]. In addition, the growth is 144% in [13]; 91.2% in [14]; 90.5% in test [15]; 112% in [19]; 97.4% in [17].

Regarding `NC(=S)N/N=C(\c1ccc(Cl)cc1)C1CC1`, the growth in test [1] was 50.6%; in test [2], 83.7%; in test [3], 104%; in [4], 92.1%; in test [5], 77.9%; in test [6] it was 89.1%. Besides, the growth in [7] was 87.3%; in [8] it was 94.2%; in [9], 98.7%; in test [10] it was 106%; in test [11], 69.8%; in [12], 83%. Moreover, the growth in test [18] is 58.7%; in test [13], 102%; in test [14], 88.4%; in test [15], 81.1%; in test [19], 63.2%; in test [17], 46.9%.
